{
  "source": "PubChem BioAssay (EPA / NIEHS)",
  "key": {"[1]": {"target": "human Elastase, ELANE (gene 1991) (UniProt P08246)", "sequence (P08246 whole entry, looked up)": "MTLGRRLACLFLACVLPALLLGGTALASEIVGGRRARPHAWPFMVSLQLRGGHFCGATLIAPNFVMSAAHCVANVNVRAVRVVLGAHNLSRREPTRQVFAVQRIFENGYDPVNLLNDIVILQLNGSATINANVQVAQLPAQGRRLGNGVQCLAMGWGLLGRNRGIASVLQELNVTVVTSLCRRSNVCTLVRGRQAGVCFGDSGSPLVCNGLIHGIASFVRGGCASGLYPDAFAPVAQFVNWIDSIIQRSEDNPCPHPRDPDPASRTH", "assay": "NVS_ENZ_hElastase: NovaScreen (NVS) Enzymatic Assay for human Elastase (AID 2283153)", "how_it_was_run": "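Cell-free elastase from human neutrophils, 1.5 h after dosing, activity read by absorbance. Primary screen in duplicate at 25 uM; hits (e.g., 30% inhibition) rerun in singleton concentration-response up to 50 uM, fitted versus DMSO.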"}, "[2]": {"target": "human Dual Specificity Protein Phosphatase 3 (DUSP3), DUSP3 (gene 1845) (UniProt P51452)", "sequence (P51452 whole entry, looked up)": "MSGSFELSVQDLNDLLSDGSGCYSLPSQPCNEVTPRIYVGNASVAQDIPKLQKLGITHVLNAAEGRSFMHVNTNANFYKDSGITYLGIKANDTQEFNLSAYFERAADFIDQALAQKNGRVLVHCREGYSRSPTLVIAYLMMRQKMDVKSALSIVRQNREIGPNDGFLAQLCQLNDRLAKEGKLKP", "assay": "NVS_ENZ_hDUSP3: NovaScreen (NVS) Enzymatic Assay for human Dual Specificity Protein Phosphatase 3 (DUSP3) (AID 2283152)", "how_it_was_run": "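Cell-free assay with recombinant human DUSP3 and fluorogenic substrate, read by fluorescence intensity. Primary screen ran duplicate at 25 uM; actives followed up in concentration series; loss of signal versus DMSO scored.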"}, "[3]": {"target": "human Ephrin type-B Receptor 1 (EphB1), EPHB1 (gene 2047) (UniProt P54762)", "sequence (P54762 whole entry, looked up)": "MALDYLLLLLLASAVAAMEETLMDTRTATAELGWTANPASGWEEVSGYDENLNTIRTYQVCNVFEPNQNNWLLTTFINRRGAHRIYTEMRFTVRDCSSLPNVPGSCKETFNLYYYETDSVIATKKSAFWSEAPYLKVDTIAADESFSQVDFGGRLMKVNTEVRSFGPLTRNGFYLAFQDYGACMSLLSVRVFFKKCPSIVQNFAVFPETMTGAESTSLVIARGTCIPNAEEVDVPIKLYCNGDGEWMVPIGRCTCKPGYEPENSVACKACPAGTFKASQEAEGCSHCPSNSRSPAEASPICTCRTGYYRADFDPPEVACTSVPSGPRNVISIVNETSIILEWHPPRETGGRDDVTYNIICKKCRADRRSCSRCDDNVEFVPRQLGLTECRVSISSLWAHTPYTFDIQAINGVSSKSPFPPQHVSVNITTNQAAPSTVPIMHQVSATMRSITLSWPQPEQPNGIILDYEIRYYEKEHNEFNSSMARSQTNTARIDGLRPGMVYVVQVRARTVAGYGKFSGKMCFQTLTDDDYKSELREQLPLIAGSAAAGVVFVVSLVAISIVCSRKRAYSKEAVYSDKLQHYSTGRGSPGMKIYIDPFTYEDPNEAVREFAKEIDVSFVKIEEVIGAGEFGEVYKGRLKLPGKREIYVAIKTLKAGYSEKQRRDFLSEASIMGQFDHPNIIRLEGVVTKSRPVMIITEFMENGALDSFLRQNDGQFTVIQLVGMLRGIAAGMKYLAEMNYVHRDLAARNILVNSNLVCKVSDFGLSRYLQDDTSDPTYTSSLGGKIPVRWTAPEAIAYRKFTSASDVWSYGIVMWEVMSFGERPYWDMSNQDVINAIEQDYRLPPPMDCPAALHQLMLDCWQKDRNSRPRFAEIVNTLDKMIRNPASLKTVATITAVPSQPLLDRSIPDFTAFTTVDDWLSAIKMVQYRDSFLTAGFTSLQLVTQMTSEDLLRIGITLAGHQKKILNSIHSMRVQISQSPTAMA", "assay": "NVS_ENZ_hEphB1: NovaScreen (NVS) Enzymatic Assay for human Ephrin type-B Receptor 1 (EphB1) (AID 2283154)", "how_it_was_run": "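Cell-free kinase assay with recombinant enzyme, fluorescent substrate and electrophoretic mobility-shift separation of substrate and product; read 1 h after dosing. Single-concentration duplicate screen at 25 uM; loss of signal versus DMSO baseline.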"}, "[4]": {"target": "human Esterase Plasma (ES), BCHE (gene 590) (UniProt P06276)", "sequence (P06276 whole entry, looked up)": "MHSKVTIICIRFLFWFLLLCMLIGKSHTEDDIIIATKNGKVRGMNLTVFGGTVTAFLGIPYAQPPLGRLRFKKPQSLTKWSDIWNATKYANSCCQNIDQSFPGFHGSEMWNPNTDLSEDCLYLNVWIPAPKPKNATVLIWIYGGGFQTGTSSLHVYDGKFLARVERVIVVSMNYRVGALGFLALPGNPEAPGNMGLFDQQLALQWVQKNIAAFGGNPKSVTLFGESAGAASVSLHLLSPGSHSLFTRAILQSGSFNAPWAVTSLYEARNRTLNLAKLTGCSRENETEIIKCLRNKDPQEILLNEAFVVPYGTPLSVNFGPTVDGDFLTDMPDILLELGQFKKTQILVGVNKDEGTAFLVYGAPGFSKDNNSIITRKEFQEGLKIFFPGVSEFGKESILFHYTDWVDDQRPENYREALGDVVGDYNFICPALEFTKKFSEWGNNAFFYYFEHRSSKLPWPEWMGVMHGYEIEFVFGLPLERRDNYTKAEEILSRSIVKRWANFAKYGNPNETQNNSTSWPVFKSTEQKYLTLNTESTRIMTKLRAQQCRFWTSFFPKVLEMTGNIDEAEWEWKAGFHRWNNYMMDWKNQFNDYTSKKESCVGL", "assay": "NVS_ENZ_hES: NovaScreen (NVS) Enzymatic Assay for human Esterase Plasma (ES) (AID 2283157)", "how_it_was_run": "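Esterase from human plasma, cell-free, colorimetric absorbance read 0.25 h after dosing. Screened at 25 uM in duplicate, with threshold-passing chemicals run in concentration-response up to 50 uM; loss of signal fitted versus DMSO.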"}, "[5]": {"target": "human Fibroblast Growth Factor Receptor 1 (FGFR1), FGFR1 (gene 2260) (UniProt P11362)", "sequence (P11362 whole entry, looked up)": "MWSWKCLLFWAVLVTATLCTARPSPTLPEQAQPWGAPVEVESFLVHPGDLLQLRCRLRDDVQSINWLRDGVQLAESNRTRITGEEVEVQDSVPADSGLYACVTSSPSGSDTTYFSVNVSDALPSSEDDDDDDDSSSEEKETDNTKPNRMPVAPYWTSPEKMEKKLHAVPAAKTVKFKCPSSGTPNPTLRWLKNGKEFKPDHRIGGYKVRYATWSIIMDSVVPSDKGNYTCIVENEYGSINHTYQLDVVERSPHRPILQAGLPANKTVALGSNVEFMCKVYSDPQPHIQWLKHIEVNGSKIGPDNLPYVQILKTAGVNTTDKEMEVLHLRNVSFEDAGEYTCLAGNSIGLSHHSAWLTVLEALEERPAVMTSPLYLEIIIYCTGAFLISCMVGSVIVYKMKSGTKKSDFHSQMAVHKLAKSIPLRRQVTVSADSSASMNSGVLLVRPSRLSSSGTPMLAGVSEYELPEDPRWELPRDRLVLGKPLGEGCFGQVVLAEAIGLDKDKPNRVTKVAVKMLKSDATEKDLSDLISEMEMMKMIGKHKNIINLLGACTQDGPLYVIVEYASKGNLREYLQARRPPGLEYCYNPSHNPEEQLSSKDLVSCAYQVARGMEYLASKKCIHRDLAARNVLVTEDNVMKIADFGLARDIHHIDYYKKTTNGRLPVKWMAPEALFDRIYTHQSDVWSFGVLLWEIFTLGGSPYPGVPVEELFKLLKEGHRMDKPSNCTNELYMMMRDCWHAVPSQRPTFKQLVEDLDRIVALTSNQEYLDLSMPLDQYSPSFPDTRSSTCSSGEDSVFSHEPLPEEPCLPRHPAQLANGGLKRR", "assay": "NVS_ENZ_hFGFR1: NovaScreen (NVS) Enzymatic Assay for human Fibroblast Growth Factor Receptor 1 (FGFR1) (AID 2283159)", "how_it_was_run": "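Cell-free recombinant kinase with fluorescent substrate, product separated by electrophoretic mobility shift; read 1 hour after dosing, loss of signal relative to DMSO. Initial screen in duplicate at 25 uM, actives followed in concentration series.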"}, "[6]": {"target": "human Ephrin type-A Receptor 2 (EphA2), EPHA2 (gene 1969) (UniProt P29317)", "sequence (P29317 whole entry, looked up)": "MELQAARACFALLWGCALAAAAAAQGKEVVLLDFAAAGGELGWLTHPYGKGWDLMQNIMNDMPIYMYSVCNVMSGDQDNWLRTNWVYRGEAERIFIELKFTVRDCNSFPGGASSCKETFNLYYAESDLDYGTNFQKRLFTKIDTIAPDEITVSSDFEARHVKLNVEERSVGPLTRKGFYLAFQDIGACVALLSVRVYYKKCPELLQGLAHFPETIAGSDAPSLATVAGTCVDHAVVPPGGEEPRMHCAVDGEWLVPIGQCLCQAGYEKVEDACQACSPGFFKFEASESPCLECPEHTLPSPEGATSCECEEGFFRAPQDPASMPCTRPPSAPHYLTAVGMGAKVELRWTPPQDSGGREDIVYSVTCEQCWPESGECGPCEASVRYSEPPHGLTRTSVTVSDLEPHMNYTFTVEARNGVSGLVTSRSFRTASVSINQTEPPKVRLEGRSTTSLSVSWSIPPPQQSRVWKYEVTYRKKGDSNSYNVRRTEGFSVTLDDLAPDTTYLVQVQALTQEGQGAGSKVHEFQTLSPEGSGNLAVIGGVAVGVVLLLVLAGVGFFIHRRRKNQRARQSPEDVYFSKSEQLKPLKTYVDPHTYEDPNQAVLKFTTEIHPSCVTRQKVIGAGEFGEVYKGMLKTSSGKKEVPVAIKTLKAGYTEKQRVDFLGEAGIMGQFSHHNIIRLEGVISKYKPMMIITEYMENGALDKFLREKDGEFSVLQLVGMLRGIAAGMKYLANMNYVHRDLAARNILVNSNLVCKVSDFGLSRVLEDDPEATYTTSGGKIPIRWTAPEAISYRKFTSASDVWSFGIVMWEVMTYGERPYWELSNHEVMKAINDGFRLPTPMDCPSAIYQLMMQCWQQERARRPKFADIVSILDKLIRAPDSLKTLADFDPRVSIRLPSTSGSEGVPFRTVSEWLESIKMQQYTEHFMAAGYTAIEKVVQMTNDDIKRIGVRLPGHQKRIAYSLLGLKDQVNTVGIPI", "assay": "NVS_ENZ_hEphA2: NovaScreen (NVS) Enzymatic Assay for human Ephrin type-A Receptor 2 (EphA2) (AID 2283155)", "how_it_was_run": "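Cell-free recombinant EphA2 kinase with specific substrate, 1 h, fluorescence with electrophoretic mobility-shift separation of substrate and product. Primary screen at 25 uM in duplicate; hits retested in singleton concentration-response up to 50 uM, referenced to DMSO.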"}, "[7]": {"target": "human Ephrin type-A Receptor 1 (EphA1), EPHA1 (gene 2041) (UniProt P21709)", "assay": "NVS_ENZ_hEphA1: NovaScreen (NVS) Enzymatic Assay for human Ephrin type-A Receptor 1 (EphA1) (AID 2283158)", "how_it_was_run": "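Cell-free enzymatic assay with recombinant EphA1 and fluorescent substrate; product separated by electrophoretic mobility shift, fluorescence intensity read 1 hour after dosing. Loss of signal versus DMSO baseline; primary duplicate screen at 25 uM, actives followed to 50 uM top concentration.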"}, "[8]": {"target": "human Casein Kinase 1-delta (CK1D), CSNK1D (gene 1453) (UniProt P48730)", "sequence (P48730 whole entry, looked up)": "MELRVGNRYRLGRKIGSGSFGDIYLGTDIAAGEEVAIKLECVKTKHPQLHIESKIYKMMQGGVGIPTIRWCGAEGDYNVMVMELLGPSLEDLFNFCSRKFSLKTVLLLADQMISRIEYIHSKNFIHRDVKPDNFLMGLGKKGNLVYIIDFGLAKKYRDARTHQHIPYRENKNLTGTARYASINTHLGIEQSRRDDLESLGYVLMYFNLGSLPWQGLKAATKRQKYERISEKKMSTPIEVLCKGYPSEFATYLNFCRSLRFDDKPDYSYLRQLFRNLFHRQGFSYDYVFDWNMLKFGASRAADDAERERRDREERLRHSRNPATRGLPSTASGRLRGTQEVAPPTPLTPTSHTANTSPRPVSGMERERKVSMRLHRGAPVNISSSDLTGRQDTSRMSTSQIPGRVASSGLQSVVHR", "assay": "NVS_ENZ_hCK1D: NovaScreen (NVS) Enzymatic Assay for human Casein Kinase 1-delta (CK1D) (AID 2283148)", "how_it_was_run": "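Recombinant human CK1-delta, cell-free; fluorescent substrate with electrophoretic mobility-shift separation of product, read 1 h after dosing. Single 25 uM duplicate screen, then concentration-response up to 50 uM; loss of signal vs DMSO.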"}},
  "note": "Records with an inconclusive call do not appear. Activity calls are given as the source filed them. How the source made its calls: active means hit-call score of the fitted dose curve at least 0.9, where 1 is the maximum; inconclusive means response in the unintended direction; inactive means score below 0.9.",
  "data": [
    {"smiles": "O=c1n(Cl)c(=O)n(Cl)c(=O)n1Cl", "values": [
      {"measurement": "outcome", "setting": "[1]", "value": "inactive"}
    ]},
    {"smiles": "CCOC(=O)C(C)OC(=O)c1cc(Oc2ccc(C(F)(F)F)cc2Cl)ccc1[N+](=O)[O-]", "note": "(centres undefined)", "values": [
      {"measurement": "outcome", "setting": "[2]", "value": "inactive"},
      {"measurement": "outcome", "setting": "[1]", "value": "inactive"},
      {"measurement": "outcome", "setting": "[3]", "value": "inactive"}
    ]},
    {"smiles": "Nc1c(Cl)c(F)nc(OCC(=O)O)c1Cl", "values": [
      {"measurement": "outcome", "setting": "[3]", "value": "inactive"}
    ]},
    {"smiles": "Cc1nc(N(C)C)nc(OC(=O)N(C)C)c1C", "values": [
      {"measurement": "outcome", "setting": "[3]", "value": "inactive"},
      {"measurement": "AC50", "setting": "[4]", "value": "16.9 µM (active)"}
    ]},
    {"smiles": "CC(C)=CC1C(C(=O)OCc2coc(Cc3ccccc3)c2)C1(C)C", "note": "(centres undefined)", "values": [
      {"measurement": "AC50", "setting": "[1]", "value": "33.6 µM (active)"}
    ]},
    {"smiles": "O=C1C2CC=CCC2C(=O)N1SC(Cl)(Cl)Cl", "note": "(centres undefined)", "values": [
      {"measurement": "outcome", "setting": "[5]", "value": "inactive"}
    ]},
    {"smiles": "Cc1ccc(N=CN(C)C=Nc2ccc(C)cc2C)c(C)c1", "values": [
      {"measurement": "outcome", "setting": "[3]", "value": "inactive"}
    ]},
    {"smiles": "CC(C)N1C(=O)N(c2ccccc2)CSC1=NC(C)(C)C", "values": [
      {"measurement": "AC50", "setting": "[2]", "value": "2.96 µM (active)"}
    ]},
    {"smiles": "O=C(Nc1ccccc1-c1ccc(Cl)cc1)c1cccnc1Cl", "values": [
      {"measurement": "outcome", "setting": "[3]", "value": "inactive"}
    ]},
    {"smiles": "Clc1nc(Cl)nc(Nc2ccccc2Cl)n1", "values": [
      {"measurement": "outcome", "setting": "[3]", "value": "inactive"},
      {"measurement": "outcome", "setting": "[6]", "value": "inactive"},
      {"measurement": "outcome", "setting": "[7]", "value": "inactive"}
    ]},
    {"smiles": "CN/C(=N\\[N+](=O)[O-])NCc1cnc(Cl)s1", "values": [
      {"measurement": "outcome", "setting": "[8]", "value": "inactive"},
      {"measurement": "outcome", "setting": "[3]", "value": "inactive"}
    ]},
    {"smiles": "CC1(C)C(C=C(Cl)Cl)C1C(=O)OC(C#N)c1cccc(Oc2ccccc2)c1", "note": "(centres undefined)", "values": [
      {"measurement": "AC50", "setting": "[2]", "value": "3.06 µM (active)"},
      {"measurement": "outcome", "setting": "[3]", "value": "inactive"}
    ]}
  ]
}
